Screening results from PubChem BioAssay.
Hits are enriched below; roughly 3.8% of the tested compounds scored in any of these assays.
NTR1 ag: agonists of human neurotensin receptor NTR1. NTR1-U2OS beta-arrestin-GFP spot imaging, agonist mode. activation, % at 20 µM. 0.17% of 330,000 active;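 active means activation at or above 40% of the spot to cytoplasm intensity ratio, with at least 20 cells analyzed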;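 further: 0% = DMSO without peptide and 100% = 100 nM NTR1 peptide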
697 NFkB inh: lowers PMA/ionomycin-induced NF-kB signal in 697 B cells. 0.33% of 330,000 active. 697 B-cell NF-kB luciferase reporter, 16 h. inhibition, % at 4 µM. AID 435022; in the data active means inhibition above about 35%
Jurkat NFkB inh: lowers PMA/ionomycin-induced NF-kB signal in Jurkat cells. PMA/ionomycin-induced NF-kB luciferase reporter, luminescence. inhibition, % at 4 µM. 0.53% of 330,000 active. AID 435003; in the data active means inhibition above about 50%
Beta cell apopt: beta cell apoptosis inhibition | INS-1E cytokine-induced death, ATP luminescence, 48 h; percent of positive-control rescue, neutral wells zero | protection from apoptosis, % (no concentration beside the values) | 0.8% of 300,000 active | AID 435005;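 active means Every replicate reaches about 75%, or at least half do and their mean reaches it too, limit read from the data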;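 further: 0% = cytokine-treated negative control wells and 100% = positive control rescue; higher means more ATP so stronger rescue from cytokine killing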
Mdm2-MdmX inh: disrupts the human Mdm2-MdmX interaction; inhibition, % at 8 µM; 3% of 330,000 active; SaOS-2 split-luciferase Mdm2/MdmX complementation, luminescence;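 active means inhibition of at least 50% at 8 µM in the primary screen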
Target sequence (O15151 whole entry, looked up): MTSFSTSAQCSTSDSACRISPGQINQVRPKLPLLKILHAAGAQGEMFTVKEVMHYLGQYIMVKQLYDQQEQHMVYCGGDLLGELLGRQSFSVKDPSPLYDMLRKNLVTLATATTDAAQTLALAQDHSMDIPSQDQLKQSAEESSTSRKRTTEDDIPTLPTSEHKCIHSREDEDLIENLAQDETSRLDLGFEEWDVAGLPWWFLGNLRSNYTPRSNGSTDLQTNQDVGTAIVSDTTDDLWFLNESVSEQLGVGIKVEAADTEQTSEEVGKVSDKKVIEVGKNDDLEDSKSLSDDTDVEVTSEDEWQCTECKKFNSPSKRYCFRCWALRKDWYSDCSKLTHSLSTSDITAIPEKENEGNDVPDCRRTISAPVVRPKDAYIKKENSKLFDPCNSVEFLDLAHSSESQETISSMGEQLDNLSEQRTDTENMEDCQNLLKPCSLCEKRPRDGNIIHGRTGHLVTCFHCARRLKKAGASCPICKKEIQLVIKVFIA
Target sequence (Q00987 whole entry, looked up): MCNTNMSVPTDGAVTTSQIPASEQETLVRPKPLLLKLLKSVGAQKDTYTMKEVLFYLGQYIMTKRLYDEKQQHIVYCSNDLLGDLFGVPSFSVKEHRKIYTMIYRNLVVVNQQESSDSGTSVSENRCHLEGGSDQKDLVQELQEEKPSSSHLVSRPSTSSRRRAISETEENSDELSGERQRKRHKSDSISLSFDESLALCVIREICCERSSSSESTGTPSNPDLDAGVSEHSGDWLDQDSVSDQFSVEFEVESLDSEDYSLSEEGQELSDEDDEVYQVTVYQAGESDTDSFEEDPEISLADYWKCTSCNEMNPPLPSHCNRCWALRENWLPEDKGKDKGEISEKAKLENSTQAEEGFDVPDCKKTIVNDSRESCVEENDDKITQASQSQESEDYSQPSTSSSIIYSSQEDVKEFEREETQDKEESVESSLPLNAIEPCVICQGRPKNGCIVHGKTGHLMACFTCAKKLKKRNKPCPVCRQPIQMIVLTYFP
Bfl-1 A1 inh: inhibitors of the anti-apoptotic protein A1, read as caspase activation. caspase activation, % (no concentration beside the values). AID 2462. 0.066% of 330,000 active. MEF A1-2A-BIM cells, Caspase-Glo 3/7 luminescence, 3 h; percent of clofoctol response, vehicle zero;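 active means over half of replicate activation scores above 10%, or exactly half above 10 with the replicate mean above 10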
* marks the source's active call; other numbers are inactive results; / = no result shown.

SMILES	NTR1 ag	697 NFkB inh	Jurkat NFkB inh	Beta cell apopt	Mdm2-MdmX inh	Bfl-1 A1 inh
CCCCCc1ccc(-c2cn(CN3C(=O)c4ccccc4C3=O)nn2)cc1	0	16	-5	96*	24	-1
O=C(N=Nc1c(O)n(Cc2ccccc2)c2ccccc12)c1cc2ccccc2cc1O	/	/	/	84*	/	-5
C=CCNC1=C(Cl)C(=O)c2ccccc2C1=O	1	-19	-13	97*	25	-2
COc1cccc(NC(=O)CN(C)C(=O)CSc2ccc3c(c2)OCCO3)c1	0	14	9	3	21	2
COc1ccc(CN(C)C(=O)c2ccc(NS(=O)(=O)c3ccc(F)cc3)cc2)c(OC)c1OC	2	10	11	95*	34	0
CN1CCN(C(c2cccnc2)c2ccc3cccnc3c2O)CC1 (stereo not given)	0	1	-1	22	31	0
O=[N+]([O-])c1ccccc1/C=C/C=N/Nc1nc(N2CCCCC2)nc(N2CCCCC2)n1	2	13	23	2	-19	0
COc1ccc(-n2c(-c3ccc(Br)cc3)c[n+]3c2CCC3)cc1	2	7	23	76*	-1	0
CC(NC(=O)c1ccco1)C(=O)OCC(=O)N1CCCCCC1 (stereo not given)	0	0	-19	0	-15	1
C/C(CC(=O)N1CCCC1)=N\NC(=O)c1cc2ccccc2cc1O	3	-3	1	-5	41	-1
O=C(CCN1C(=O)/C(=C/c2ccc(Cl)cc2)SC1=S)Nc1cccc(C(=O)O)c1	1	13	23	0	11	0
Cc1csc2ncnc(N3CCN(S(=O)(=O)c4cccc(C(F)(F)F)c4)CC3)c12	5	-46	5	95*	20	-2
O=C(Cc1ccccn1)c1ccc(Cl)cc1	11	-64	-53	-7	-47	-9
COc1cc(C(=O)NC(=S)NNC(=O)c2cnccn2)cc(OC)c1OC	-1	28	1	82*	49	0
CCc1ccc(NC(=O)[C@@H](NC(=O)[C@@H]2Cc3ccccc3CN2)C(C)CC)cc1 (stereo not given in full)	0	-16	-8	10	23	0
Cc1cccc(N2C(=S)N=C(Nc3c(C)cccc3C)C23CCOC(C)(C)C3)c1 (stereo not given)	2	-8	-3	82*	18	0
CC1=C(C#N)C(C(F)(F)F)(C(F)(F)F)N=C(c2ccco2)N1	0	-1	-16	101*	18	0
COc1cccc(Cn2c(NCc3ccco3)nc3c2c(=O)n(C)c(=O)n3C)c1	1	-15	17	95*	12	0
Cc1cccc(NC(=O)C(C)Oc2ccc(C)nc2[N+](=O)[O-])c1 (stereo not given)	-1	7	13	3	24	-1
CCc1ccc(OC)c(S(=O)(=O)Nc2ccc(Cc3ccncc3)cc2)c1	4	-25	13	101*	22	-1
CC1(C)C=Cc2c(ccc3c2OC[C@H](c2ccc(O)cc2O)C3)O1	27	-52	-55	2	-47	0
O=C(N/N=C/c1cccc(F)c1)c1c(O)c2ccccc2[nH]c1=O	/	/	/	101*	/	-2
CC(C)(C)c1ccc2c(c1)OC(C(=O)N/N=C\c1ccc[nH]1)CO2 (stereo not given)	4	-17	6	70	17	24*
COc1cccc(/C=N/NC(=O)c2ccoc2C)c1O	2	-73	-41	86*	23	-8
COc1ccc(-c2noc(CCC(=O)NCCc3ccccc3)n2)cc1	-1	-3	-18	-3	-24	0
Cc1ccc(-n2c(SCC(=O)c3c(N)n(C)c(=O)n(C)c3=O)nc3sc4c(c3c2=O)CCCC4)c(C)c1	7	13	25	102*	39	0
Cc1ccc(NC(=O)C2CSC3(C)CCC(=O)N23)cc1S(=O)(=O)N1CCCCCC1 (stereo not given)	-2	-12	-6	-5	4	1
CN(C)c1ccc(NC(=S)NC23CC4CC(CC(C4)C2)C3)cc1	0	-99	-34	111*	28	-1
CCOc1ccc(CCNC(=O)COC(=O)c2ccc(C)s2)cc1OCC	0	-2	-1	2	10	1
CCOc1ccc(/C(C)=N/NC(=O)c2nnn(-c3nonc3N)c2-c2cccs2)cc1	6	-31	-6	2	-2	0
